Measurements taken from PubChem BioAssay (NCATS).
“And” between values parts separate entries of the source, which are not always exact repeats. Equal entries are not always repeated. Results filed as inconclusive are left out. The source made the active and inactive calls. Calls come from the whole dose curve; as a rule, active = well fitted curve in the direction sought with a large enough effect; inconclusive = small, poorly fitted or top-dose-only effect, or another doubt; inactive = no such curve, though single readings can be large; an effect the other way counts as inactive or inconclusive.

Key:
[1] = Viability qHTS for spleen associated tyrosine kinase inhibitor (SYKi) drug resistant MV4-11 cells (AID 1963824); note: nearly all actives have a fitted effect of over 35% in size; note: potency is the fitted concentration of half-maximal effect
Summary of the method: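 SYK-inhibitor-resistant MV4-11 AML cells were seeded at 500 per well onto compound and cultured 72 hours (37 °C, 5% CO2). CellTiter-Glo was then added, and after 10 min at room temperature, luminescence gave viability.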

[2] = Cellular viability qHTS for adrenocortical cancer (ACC) cell line SW-13 (AID 1963989); conditions: SW-13 ACC cells viability, CellTiter-Glo, 48 h; activity (max response): active compounds read low; note: nearly all actives have a fitted effect of over 65% in size; note: potency is the fitted concentration of half-maximal effect;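 for activity (max response): cells grown in serum-free medium with ITS supplement; % is set by controls: 0 for no effect and ±100 for the full control effect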
Summary of the method: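 48 h treatment, SW-13 in ITS/DMEM serum-free; doses up to 46 uM; readout CellTiter-Glo luminescence; curve fit four-parameter logistic.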

[3] = Cellular viability qHTS for adrenocortical cancer (ACC) cell line NCI-H295R (AID 1963990); note: nearly all actives have a fitted effect of over 60% in size; note: potency is the fitted concentration of half-maximal effect
Summary of the method: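 Compound titrations (up to 46 uM final) are applied to NCI-H295R cultures for 48 h at 37C. Viable cell number is estimated by CellTiter-Glo signal, normalised to DMSO and doxorubicin controls.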

[4] = Quantitative highthroughput screen to assess conditional lethalithy of NOMO1 cells grown in RPMI1640 with untreated serum (RPMI+s) (AID 1963876);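 note: 100% = DMSO wells and 0% = empty wells without cells; nearly all actives have a fitted effect of over 35% in size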
Summary of the method: (§1)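 Each medium arm—HPLM with 10% dialyzed FBS, or RPMI1640 with 5 mM glucose and 10% untreated or dialyzed FBS—was screened against an 11-point, 3-fold compound titration for 48 h at 37 °C, with CellTiter-Glo luminescence as endpoint.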

[5] = Quantitative highthroughput screen to assess conditional lethalithy of NOMO1 cells grown in RPMI1640 with dialyzed fetal bovine serum (RPMI+ds) (AID 1963877); note: nearly all actives have a fitted effect of over 30% in size; note: potency is the fitted concentration of half-maximal effect;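 for Viability: series mostly up to about 46 µM; 100% = DMSO control wells and 0% = empty wells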
Summary of the method: as §1

[6] = Quantitative highthroughput screen to assess conditional lethalithy of NOMO1 cells grown in Human Plasma-Like Medium with dialyzed fetal bovine serum (HPLM+ds) (AID 1963878);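 note: 100% = DMSO wells and 0% = empty wells on each plate; nearly all actives have a fitted effect of over 35% in size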
Summary of the method: as §1

[7] = Quantitative highthroughput screen to assess conditional lethalithy of P12 Ichikawa cells grown in RPMI1640 with dialyzed fetal bovine serum (RPMI+ds) (AID 1963880); conditions: Potency: P12-Ichikawa viability; note: nearly all actives have a fitted effect of over 35% in size; note: potency is the fitted concentration of half-maximal effect;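 for Viability: 100% = DMSO wells and 0% = empty wells on each plate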
Summary of the method: as §1

[8] = Quantitative highthroughput screen to assess conditional lethalithy of P12 Ichikawa cells grown in RPMI1640 with untreated serum (RPMI+s) (AID 1963881); conditions: Potency: viability; note: nearly all actives have a fitted effect of over 35% in size; note: potency is the fitted concentration of half-maximal effect;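 for Viability: series mostly up to about 46 µM; 100% = DMSO wells and 0% = empty wells without cells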
Summary of the method: as §1

[9] = Quantitative highthroughput screen to assess conditional lethalithy of SEM cells grown in RPMI1640 with unreated serum (RPMI+s) (AID 1963883); note: nearly all actives have a fitted effect of over 35% in size; note: potency is the fitted concentration of half-maximal effect;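 for Viability: 100% = DMSO wells and 0% = empty wells without cells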
Summary of the method: as §1

[10] = Quantitative highthroughput screen to assess conditional lethalithy of P12 Ichikawa cells grown in Human Plasma-Like Medium with dialyzed fetal bovine serum (HPLM+ds) (AID 1963879); conditions: Potency: viability; note: nearly all actives have a fitted effect of over 35% in size; note: potency is the fitted concentration of half-maximal effect; for Viability: series mostly up to about 46 µM
Summary of the method: as §1

[11] = Quantitative highthroughput screen to assess conditional lethalithy of SEM cells grown in RPMI1640 with dialyzed fetal bovine serum (RPMI+ds) (AID 1963884)
Summary of the method: as §1

[12] = Quantitative highthroughput screen to assess conditional lethalithy of SEM cells grown in Human Plasma-Like Medium with dialyzed fetal bovine serum (HPLM+ds) (AID 1963882); note: nearly all actives have a fitted effect of over 35% in size; note: potency is the fitted concentration of half-maximal effect; for Viability: series mostly up to about 46 µM
Summary of the method: as §1

CN(C)c1cc2c(cc1Sc1nc3c(N)nccc3n1CCNCC(C)(C)C)OCO2
active: Potency [1] 184 nM and 235 nM | Potency [2] 1.41 µM | Potency [3] 2.24 µM

COc1cccc2c1[C@]13CCN(CC4CC4)[C@H](C2)[C@]1(OC)CCC(=O)C3
inactive: Potency [4] | Potency [5] | Potency [6] | Potency [7] | Potency [8] | Potency [9]

Cc1nc(-c2ccc(-c3ccc(C(=O)N4CCc5cc6c(cc54)C4(CCN(C)CC4)CO6)cc3)c(C)c2)no1
inactive: Potency [4] | Potency [6] | Potency [10] | Potency [7] | Potency [9] | Potency [11]

CC1=NN=C(c2ccc(N)cc2)c2cc3c(cc2C1)OCO3
inactive: Potency [4] | Potency [6]

Cc1nnc2n1-c1sc(CCc3ccc(CC(C)C)cc3)cc1C(c1ccccc1Cl)=NC2C (stereo unspecified)
active: Potency [1] 4.11 µM | Potency [3] 8.2 µM

O=C(NCC1CCOCC1)c1cnc(Nc2ccc(Cl)cc2Cl)nc1C(F)(F)F
inactive: Potency [4] | Potency [6] | Potency [10] | Potency [7] | Potency [12] | Potency [9] | activity (max response) [2] -11.7%

CCCN1CCC[C@@H]2Cc3nc(N)ncc3C[C@H]21
inactive: Potency [1] | activity (max response) [2] 3.03% | Potency [3]

C[C@]12CC[C@H]3[C@@H](CCC4=CC(=O)CC[C@@]43C)[C@@H]1CC[C@@H]2C(=O)O
inactive: Potency [1] | activity (max response) [2] 11.4% | Potency [3]

C[C@]12Cc3nonc3C[C@@H]1CC[C@@H]1[C@@H]2CC[C@@]2(C)[C@H]1CC[C@]2(C)O
active: Potency [1] 16.8 µM | Potency [3] 23.1 µM

CO[C@H]1CCC(O[C@H]2C[C@H]([C@]3(C)CC[C@]4(C[C@H](O)[C@@H](C)[C@@H]([C@@H](C)/C=C(\C)C(=O)[C@H](C)C[C@H](C)C(=O)O)O4)O3)O[C@]3(O[C@@H]([C@H]4O[C@@](O)(CO)[C@H](C)C[C@@H]4C)C[C@@H]3C)[C@@H]2C)O[C@@H]1C (stereo partly specified)
active: Potency [1] 0.209 µM | Potency [3] 1.12 µM

CC(C)(C)NC[C@H](O)c1ccc(O)cc1Cl
inactive: Potency [1] | activity (max response) [2] 9.97% | Potency [3]

Nc1nc(N)nc(NC2CC2)n1
inactive: Potency [1] | Potency [3]

CCN(CC)CCc1c[nH]c2ccccc12
inactive: Potency [1] | activity (max response) [2] -11.9% | Potency [3]

C[C@@H]1CC[C@H]2[C@@H](C)C(=O)O[C@@H]3O[C@@]4(C)CC[C@H]1[C@]32OO4
inactive: Potency [4] | Potency [6] | Potency [10] | Potency [8] | Potency [11]

C[C@](O)(CS(=O)(=O)c1ccc(F)cc1)C(=O)Nc1ccc(C#N)c(C(F)(F)F)c1
inactive: Potency [4] | Potency [10] | Potency [7] | Potency [8] | Potency [12] | Potency [9]

CCOC(=O)c1c(C(C#N)=CN)c2ccc(Cl)c(Cl)c2n1C
active: Potency [9] 18.7 µM
inactive: Potency [4] | Potency [6] | activity (max response) [2] -1.19% | Potency [3]

C=C1C[C@H]2[C@H]3CCC(=O)[C@@]3(C)CC[C@@H]2[C@@]2(C)C=CC(=O)C=C12
inactive: Potency [4] | Potency [10]

CN(C)CCN(C)CCc1ccc(Cl)c(Cl)c1
inactive: Potency [4] | Potency [10] | Potency [7] | activity (max response) [2] -5.37% | Potency [3]

O=[N+]([O-])c1ncc[nH]1
inactive: Potency [4] | Potency [10] | Potency [9]

CCOC(=O)c1cncn1[C@H](C)c1ccccc1
inactive: Potency [5] | Potency [7] | Potency [8] | Potency [11]

C[C@]12COC(=O)C[C@@H]1CC[C@@H]1[C@H]2CC[C@@]2(C)[C@H]1CC[C@]2(C)O
inactive: Potency [4] | Potency [10] | Potency [7] | Potency [12]

O=C1C=CC[C@@H]2[C@H]3CCCN4CCC[C@@H](CN12)[C@@H]34
inactive: Potency [5] | Potency [12] | activity (max response) [2] -3.97% | Potency [3]

c1cc2c(cc1[C@H]1OC[C@H]3[C@H]1CO[C@H]3c1ccc3c(c1)OCO3)OCO2
inactive: Potency [4] | Potency [10] | Potency [7] | Potency [8] | Potency [12] | Potency [9]

CC[C@H]1C=CC=CC[C@@H](C)[C@H](O)[C@@](C)(O)C(=O)[C@@H](C)[C@H](O)[C@@H](C)C(=O)[C@@H](C)[C@H](O)[C@@H](C)C=CC(=O)O[C@@H]2[C@@H](C)[C@H](CC1)O[C@]1(CC[C@H](C)[C@H](C[C@@H](C)O)O1)[C@H]2C
active: Potency [5] 4.69 µM | Potency [10] 11.8 µM | Potency [7] 5.26 µM | Potency [8] 16.6 µM | Potency [12] 5.9 µM

CC1=C2C[C@@H]3[C@@H](CC=C4C[C@@H](O)CC[C@@]43C)[C@@H]2CC[C@]12O[C@H]1C[C@H](C)CN[C@H]1[C@H]2C
inactive: Potency [4] | Potency [10] | Potency [7]

COc1ccc2c(c1)[C@]13CCCCC1C(C2)N(C)CC3 (stereo partly specified)
inactive: Potency [4] | Potency [10] | Potency [8] | Potency [12] | Potency [11]
